# Compound activity deposited in PubChem BioAssay by Sanford-Burnham Center for Chemical Genomics.
# NLRP3 yeast inh: NALP3 inhibition in yeast | Yeast reconstituted NLRP3/ASC/caspase-1, beta-gal luminescence, 24 h | inhibition, % at 10 µM | 330,000 compounds, 0.39% hits | AID 2825;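 active = inhibition of 50% or more; inactive = inhibition below 50%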;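 also: plate controls were induced DMSO wells for no effect and uninduced yeast grown without galactose for full effect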
# NALP1 yeast inh: inhibitors of NALP1 inflammasome in yeast; S. cerevisiae NALP1/ASC/caspase-1 growth, X-gal OD620, 72 h; AID 2071; 280,000 compounds, 0.61% hits; inhibition, % at 10 µM; in the data active = inhibition mostly above about 24%, no sharp cut-off; inactive = mostly below about 32%
# tim10-1 inh: tim10-1 yeast growth inhibition. S. cerevisiae tim10-1 ts strain growth, BacTiter-Glo, 24 h. inhibition, % at 20 µM. 330,000 compounds, 2.2% hits. AID 463190;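 active = inhibition of at least 40%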;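 also: mutant grown at 25 °C; 0% = DMSO wells with yeast and 100% = wells holding no yeast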
# TIM10 inh: inhibits growth of TIM10 yeast strain; S. cerevisiae TIM10 strain growth, BacTiter-Glo luminescence, 24 h; inhibition, % at 10 µM; 330,000 compounds, 1.4% hits;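 active = inhibition of 40% or more at the single tested concentration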;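 also: wild-type TIM10 isogenic control strain grown at permissive 25 °C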
# tim23-1 inh: inhibits growth of tim23-1 mutant yeast | S. cerevisiae tim23-1 growth, BacTiter-Glo luminescence, 24 h | inhibition, % at 20 µM | 330,000 compounds, 1.3% hits | AID 463212;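 active = growth inhibition of the mutant yeast at or above 50%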;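 also: temperature-sensitive mutant grown at 25 °C; plate controls were DMSO-treated mutant yeast for no effect and medium wells lacking yeast for full effect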
# TIM10 conf: TIM10 yeast growth inhibition, confirmed; shares compounds with TIM10 inh; S. cerevisiae tim10 strain growth, BacTiter-Glo luminescence, 24 h; inhibition, % at 10 µM; 4,600 compounds, 63% hits;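 active = inhibition of yeast growth at or above a set limit in either of two replicates at 10 µM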;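 also: this counterscreen used the strain with wild-type TIM10; 0% = yeast with DMSO and 100% = medium wells lacking yeast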
# An asterisk follows results filed as active; nt = no result shown. Most compounds without a hit are left out; they make up all but 4.1% or so of the library.
SMILES,NLRP3 yeast inh,NALP1 yeast inh,tim10-1 inh,TIM10 inh,tim23-1 inh,TIM10 conf
CCCCN(CCO)CCCC,5,nt,-10,5,-11,nt
Cc1[nH]c2ccccc2c1C(C#N)(C#N)C1C(=O)c2ccccc2C1=O,28,3,1,63*,36,78*
CNC(=O)c1ccsc1NC(=O)c1ccccc1,41,16,-15,11,-21,nt
O=C(NCCCN1CCOCC1)c1ccc2c(=O)n(Cc3ccc(Cl)cc3)c(=S)[nH]c2c1,21,-23,0,7,12,nt
Cc1ccc(S(=O)(=O)n2nc(OC(=O)c3cccs3)cc2N)cc1,-1,0,34,47*,37,18
S=C(Nc1ccc(Oc2ccccc2)cc1)NC1CCCCC1,27,21,25,40*,7,41*
Cc1ccc2nc(N3CCN(C(=O)CCCC(=O)O)CC3)nc(-c3ccccc3)c2c1,5,7,25,21,29,nt
Cc1ccc(C)c(Oc2coc3cc(OC(=O)c4cccs4)ccc3c2=O)c1,21,nt,31,40*,26,23
Cc1ccccc1S(=O)(=O)Nc1nc2ccccc2nc1N1CCOCC1,-9,19,30,3,42,nt
CCOC(=O)N1CCN(C(=O)Cc2ccsc2)CC1,6,5,4,11,15,nt
COc1ccc(OC)c(CN2CCN(C(=O)[C@@H](NC(=O)c3cccc(C)c3)C(C)C)CC2)c1,5,nt,-11,9,-8,nt
Cc1ccc(-c2nc3cc(C)ccc3o2)cc1,20,7,19,5,12,nt
CC1CCN(C(=S)c2cn(Cc3ccc(F)cc3)c3ccccc23)CC1,20,19,36,55*,27,38*
Cc1cc(C(F)F)n2nc(C(=O)Nc3ccccc3F)nc2n1,23,6,-20,64*,-4,-8
COc1cccc(C(=O)OC(C)CN2CCCC2)c1 (stereo unspecified),18,5,8,-12,9,nt
CC(C)Cn1cc(C(=O)N2CCN(c3ccccn3)CC2)c2c3ccccc3n(C)c2c1=O,5,-4,33,44*,25,25
Cc1ccc(OCC(=O)NC2CCS(=O)(=O)C2)c(C)c1 (stereo unspecified),11,9,-10,10,1,nt
O=C(CNS(=O)(=O)c1ccc(Br)s1)NCC1COc2ccccc2O1 (stereo unspecified),19,18,33,61*,-19,49*
NNC(=O)c1cc2ccccc2[nH]1,1,1,-19,-1,2,nt
COc1ccc(C2CC(=O)C(C=NCC(C)C)=C(O)C2)cc1 (stereo unspecified),26,19,-9,97*,8,1
Cc1cc(N=Cc2c(O)n(-c3ccc4c(c3)OCO4)c(=O)c3ccccc23)ccn1,19,4,26,53*,25,36*
c1ccc(N2CCN(c3nc(-c4ccccn4)nc4ccccc34)CC2)cc1,38,-23,15,40*,-7,5
Cc1ccc(NC(=O)c2cc(S(=O)(=O)N3CCOCC3)c(Br)s2)cc1,16,24,-6,4,15,nt
Cc1ccc(C2CC(c3ccc(Cl)cc3)=NNC2=O)cc1 (stereo unspecified),18,-29,-11,1,25,nt
O=C(CCSc1ccc(Cl)cc1)NC1CCCCC1,21,10,8,12,13,nt
SMILES,NLRP3 yeast inh,NALP1 yeast inh,tim10-1 inh,TIM10 inh,tim23-1 inh,TIM10 conf
CC(C)CCn1c(N2CCN(c3cccc(Cl)c3)CC2)nc2c1c(=O)[nH]c(=O)n2C,2,8,27,41*,21,-8
CC(C)CNC(=S)NC(=O)c1ccc(Cl)cc1Cl,-66,10,39,55*,18,52*
COc1ccc2nc(SCC(=O)NCc3ccc(OC)c(OC)c3)[nH]c2c1,13,4,-14,6,2,nt
N#Cc1c2n(c3c(N)ncnc13)CCCCC2,11,22,6,11,7,nt
Cc1c(O)ccc2c3c(c(=O)oc12)CCCC3,19,21,30,41*,31,31*
O=C(CSc1ccc2ccccc2n1)N/N=C/c1ccccc1O,22,10,19,41*,30,10
COc1cc2c(cc1OC)CN(C(=O)c1ccc([N+](=O)[O-])o1)CC2,6,-28,35,68*,31,75*
Cc1ccc(C(=O)Oc2ccc(C(=O)COC(=O)C3CC(=O)N(Cc4ccco4)C3)cc2)cc1 (stereo unspecified),6,-2,40,41*,21,13
CCc1sc(NC(=O)c2cc3ccccc3oc2=O)nc1-c1cccs1,28,15,0,12,12,nt
CCc1cccc(C)c1NC(=S)NCC1CCN(c2ccc(OC)cc2)C1 (stereo unspecified),12,-22,27,57*,36,59*
Brc1ccc(-c2ccc(CNCc3ccccn3)o2)cc1,19,-21,5,69*,11,23
COCC1CCN(C(=O)c2cc(COc3ccc(C)c(C)c3)on2)C1 (stereo unspecified),34,3,4,3,13,nt
COc1ccc(NC(=S)Nn2cnnc2)c(OC)c1,26,-3,-17,-8,4,nt
Cc1cc(Cl)cc(C)c1OCC(=O)N1CCN(c2ncccn2)CC1,17,nt,22,18,38,nt
Cc1ccc(N=Cc2c(O)n(-c3nccs3)c(=O)c3ccccc23)cc1,6,15,14,41*,-2,-8
O=C(N/N=C/c1c(O)ccc2ccccc12)c1cccnc1,11,23,13,42*,42,37*
Cc1cc(/C=C(\C#N)C(=O)NC2CC2)c(C)[nH]1,6,-15,2,-2,2,nt
COc1ccc(CCNC(=S)NC(=O)c2ccccc2)cc1C,16,-18,23,45*,31,50*
Cc1cc(Cl)ccc1OCC(=O)NNC(=O)c1cccnc1,3,4,-22,80*,2,-7
Cc1ccc(-c2nnc(N(C)C(=O)c3cccnc3)s2)cc1,37,41*,14,42*,46,8
CC12CCC(C(=O)NCc3ccc4c(c3)OCO4)(C(=O)C1=O)C2(C)C (stereo unspecified),3,11,35,41*,27,1
Cc1c(N(C(=O)c2ccccn2)C2(C(=O)NC3CCCC3)CCCCC2)c(=O)n(-c2ccccc2)n1C,5,3,-3,10,12,nt
Cc1cc2oc3c(c(=O)c2cc1C)C(c1ccc(C(C)C)cc1)N(CCCN1CCOCC1)C3=O (stereo unspecified),9,15,14,2,24,nt
N/C(=N\OC(=O)c1ccncc1)c1cccc([N+](=O)[O-])c1,5,19,18,17,13,nt
